# Sampled rows, rich in hits. Any-hit rate of the full collection: about 21%.
# IL1B secr inh: qHTS for Inhibitors of Inflammasome Signaling: IL-1-beta AlphaLISA Primary Screen. hit rate 4.7% among 360,000. activity change, % at 57.5 µM. THP-1 LPS/ATP IL-1B secretion, AlphaLISA, 16 h; hits give low values. AID 743279, 2014; in the data active = activity change below about -50%; inconclusive = mostly about -30% to -49%; also: % is scaled to controls: 0 for no effect and ±100 for the full control effect
#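 Secreted IL-1B measured by AlphaLISA bead assay after 16 h compound exposure of THP-1 cells; compounds (final up to 57.5 uM) added 1 h before LPS (250 ng/mL) and ATP (1.25 mM) stimulation; lower signal means less secretion.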
# TDP1 cell noCPT: qHTS for Inhibitors of human tyrosyl-DNA phosphodiesterase 1 (TDP1): qHTS in cells in absence of CPT; DT40 Tdp1-/- hTDP1 cells, no CPT, ATP luminescence, 48 h; AID 686978, 2013; Potency, µM (titrated, usually from 46.2 µM), for the others: at the highest dose activity change, negative = growth inhibition, most hits filed as inhibitors; hit rate 15% among 420,000; also: potency is read from the fitted curve at half-maximal effect; % is scaled to controls: 0 for no effect and ±100 for the full control effect; nearly all actives have a fitted effect of over 55% in size
#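 Camptothecin absent (DMSO only). Human TDP1-complemented DT40 knockout cells, 400 cells/well, 37 °C for minimum 48 hr; ATP measured via CellTiter-Glo, 30 min dark incubation, luminescence.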
# DT40 TDP1 CPT: qHTS for Inhibitors of human tyrosyl-DNA phosphodiesterase 1 (TDP1): qHTS in cells in presence of CPT; chicken DT40 Tdp1-/-;hTDP1 cells + 20 nM CPT, ATP luminescence, 48 h; Potency, µM (highest dose often 46.2 µM), without a hit: at the highest dose activity change, negative = growth inhibition, hits mostly inhibitors; AID 686979, 2013; hit rate 12% among 420,000; also: potency is read from the fitted curve at half-maximal effect; % is scaled to controls: 0 for no effect and ±100 for the full control effect; nearly all actives have a fitted effect of over 55% in size
#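 Chicken DT40 Tdp1-/- cells stably complemented with human TDP1 were seeded at 400 cells/well in medium containing 20 nM camptothecin, exposed to pin-transferred compounds, and grown at 37 °C for at least 48 hr. Viability was read as ATP luminescence.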
# D3 ag: qHTS of D3 Dopamine Receptor Agonist: qHTS; D(3) dopamine receptor (Homo sapiens), P35462; D3R DiscoveRx beta-arrestin cells, luminescence, 90 min; max activation, %; hit rate 0.58% among 410,000; in the data active = max activation above about 30%; also: 0% is about no effect
# Target sequence (P35462 whole entry, looked up): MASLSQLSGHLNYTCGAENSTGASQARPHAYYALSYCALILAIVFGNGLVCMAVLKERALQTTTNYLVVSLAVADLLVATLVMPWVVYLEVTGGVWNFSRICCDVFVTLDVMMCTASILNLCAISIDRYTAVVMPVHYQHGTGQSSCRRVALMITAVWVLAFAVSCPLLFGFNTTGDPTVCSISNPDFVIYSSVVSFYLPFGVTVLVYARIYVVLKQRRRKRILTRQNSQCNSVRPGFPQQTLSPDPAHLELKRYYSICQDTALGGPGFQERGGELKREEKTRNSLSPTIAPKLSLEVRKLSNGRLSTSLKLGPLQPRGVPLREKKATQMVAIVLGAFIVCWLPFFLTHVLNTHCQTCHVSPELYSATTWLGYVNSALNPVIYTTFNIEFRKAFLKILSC
#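 Cells at 1500/well, incubated overnight, then treated with pinned compounds (dopamine as control) for 90 min at 37 degrees C. DiscoveRx reagent added for 30 - 60 minutes at room temperature; luminescence read.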
# DRD3 antagonist: qHTS of D3 Dopamine Receptor Antagonist: qHTS; hit rate 2.5% among 360,000; D3R cells, DiscoveRx beta-arrestin luminescence, antagonist mode; hits give low values; max response, negative = inhibition, %; in the data active = max response below about -50%; inconclusive = no clear call, values can overlap the other calls; also: % is scaled to controls: 0 for no effect and ±100 for the full control effect
#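 Cells expressing the human receptor were seeded at 1500 cells/well, incubated overnight at 37 degrees C in 5% CO2, then exposed to library compounds with dopamine controls for 90 minutes at 37 degrees C before luminescent detection.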
# ClpP mod: qHTS Assay for Activators of ClpP; ATP-dependent Clp protease proteolytic subunit (Bacillus subtilis (strain 168)), P80244; Potency, µM (top dose mostly 57.5 µM), inactives show top-dose activity change, negative = active; hit rate 1.9% among 340,000; purified B. subtilis ClpP, FRET peptide cleavage, 20 min; active = well fitted falling curve with a large enough effect; inconclusive = small, poorly fitted or top-dose-only effect; inactive = no such curve, though single readings can be large or run the other way; also: potency is read from the fitted curve at half-maximal effect; the source files actives as falling curves though it sought activators and does not explain the sign; nearly all actives have a fitted effect of over 65% in size
# Target sequence (P80244 whole entry, looked up): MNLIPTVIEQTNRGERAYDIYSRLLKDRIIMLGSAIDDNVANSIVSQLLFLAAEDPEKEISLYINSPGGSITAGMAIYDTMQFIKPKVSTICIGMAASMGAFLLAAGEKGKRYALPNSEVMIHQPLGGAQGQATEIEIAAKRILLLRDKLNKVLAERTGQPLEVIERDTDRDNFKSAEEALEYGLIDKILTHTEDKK
#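 FRET quenching reversal measured ClpP activation: 10 microg/mL B. subtilis ClpP at pH 8 with the FRET-FV decapeptide, read at 430 nm after 320 nm excitation. The 20-min minus 0-min signal was scaled between DMSO/no-enzyme wells and ADEP (5.8 microM final).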
# * = called active by the depositor; i = inactive; ? = inconclusive; . = no result shown; ! = a repeat was not active; [ ] = another dose, or the depositor's remark. Unless noted, calls follow the shape of the dose curve; as a rule, active = well fitted inhibition curve with a large enough effect; inconclusive = small, poorly fitted or top-dose-only effect; inactive = flat fitted curve, though single readings scatter.
SMILES,IL1B secr inh,TDP1 cell noCPT,DT40 TDP1 CPT,D3 ag,DRD3 antagonist,ClpP mod
O[C@H]1C[C@H](c2ccccc2)N(CC2CCCCC2)C[C@@H]1n1cc(-c2ccc(F)cc2)nn1,17,15µM*,23µM*,-1,0,-3%
CCN(C1CCCCC1)S(=O)(=O)c1ccc(S(=O)(=O)N(CC(=O)Nc2ccccc2)C2CC2)cc1,0,?,?,-9,-6,-1%
CCOC(=O)[C@]12Cc3cc(OC)ccc3[C@H]1N(Cc1ccccc1)C(=O)c1ccccc12,-23,11µM*,?,3,-11,-5%
O=C(Nc1ccc(C(=O)O)cc1)Oc1ccc(N(CCCl)CCCl)cc1,1,0.73µM*,0.41µM*,6,10,1%
CC1CN(C(=O)CCC(=O)N2CCC3(CC2)OCCO3)c2cc(Cl)ccc2O1 (stereo unspecified),12,4%,-29%,5,15,-2%
C/C=C(\C)C(=O)N[C@@H](c1ccccc1)[C@@H](O)C(=O)O[C@H]1C[C@@]2(O)[C@@H](OC(=O)c3ccccc3)C3[C@](C)(C(=O)[C@H](O)C(=C1C)C2(C)C)[C@@H](O)C[C@H]1OC[C@@]31OC(C)=O (stereo partly specified),42,0.16µM*,0.046µM*,0,5,1%
Cc1ccc(N)c(C(=O)c2ccccc2)c1,21,-13%,-1%,3,5,-1%
CCC(C)(S(=O)(=O)CC)S(=O)(=O)CC,.,-3%,3%,-2,.,.
C[N+](C)(C)CC1CCCc2ccccc2C1=O (stereo unspecified),-11,2.6µM*,2.9µM*,-10,-2,15%
O=C(COc1ccccc1[N+](=O)[O-])N1CCN(CCc2ccccn2)CC1,.,4%,-3%,6,.,-3%
O=C(NCNC(=O)NC1C(=O)NC(=O)N1CO)NC1C(=O)NC(=O)N1CO (stereo unspecified),27,3%,2%,9,7,1%
Nc1cccc2c(N)cccc12,.,24µM*,22µM*,-11,.,.
CCCOC(=O)C1=C(C)CS[C@@H]2[C@H](NC(=O)COc3ccccc3)C(=O)N12,.,?,20µM*,.,.,-14%
CN[C@H](C)CCC=C(C)C,.,?,?,.,.,-4%
O=C(Nc1ccc(Cl)c(Cl)c1)O/N=C/c1ccncc1,-94*,?,?,-3,1,-2%
Cc1nc2nc(SCC(=O)N3CCC4(CC3)OCCO4)nn2c(C)c1Cc1ccccc1,-3,-20%,0%,2,2,-14%
CC(=O)N(C1=NCCCS1)c1ccc(Cl)cc1,-12,-11%,-23%,-10,-17,.
N#CC1C(C#N)C2CCC1C1C2N1c1ccccc1 (stereo unspecified),1,-4%,-10%,-10,-12,.
COC(=O)C1=C(c2ccc(-c3ccccc3)c(F)c2)C[C@@H]2CC[C@H]1N2C(=O)NCCc1ccccc1,-10,16µM*,?,-27,6,-9%
Cc1ccc2oc(=O)n(CCC(=O)Nc3ccc(N4CCOCC4)cc3)c2c1,-7,?,-2%,5,10,-2%
O=[N+]([O-])c1ccccc1,.,10%,7%,6,.,.
CCCN(CCC)CCc1c[nH]c2ccc(C(N)=O)cc12,.,-5%[92.5 µM],-9%[92.5 µM],.,.,4%[115 µM]
COc1ccc(Cn2c(N)c(C(=O)NCc3ccco3)c3nc4ccccc4nc32)cc1,?,?,?,10,5,32µM*
COc1ccc(-n2c(/C=C/c3ccc4c(c3)OCO4)nc3ccccc3c2=O)cc1,-8,15µM*,26µM*,0,9,-14%
Oc1cc2c(cc1O)[C@H]1c3ccccc3CN[C@@H]1CC2,.,13µM*,14µM*,.,.,0%
SMILES,IL1B secr inh,TDP1 cell noCPT,DT40 TDP1 CPT,D3 ag,DRD3 antagonist,ClpP mod
CCCCCCOC(=O)c1ccccc1N,-4,-17%,?,-5,17,22µM*
c1csc(CN2CC[C@@]3(CCCNC3)C2)n1,.,-12%,1%,.,.,.
O=C1N=C2SCCN2C(=O)C1Cc1ccc(Cl)cc1 (stereo unspecified),.,-18%,?,-3,.,.
COc1ccc(C(Nc2ccccc2)P(=O)(Oc2ccccc2)Oc2ccccc2)cc1 (stereo unspecified),-4,?,-4%,25,?,-2%
C[N+](C)(C)CC1CCCC(C[N+](C)(C)C)C1=O (stereo unspecified),-23,0.058µM*,0.041µM*,-9,-26,1%
N#CCCn1cc(C(=O)NCc2ccccc2)c(-c2ccc3c(c2)OCCO3)n1,12,-12%,-6%,0,12,1%
O=C1/C(=C/c2ccc(N(CCCl)CCCl)cc2)Cc2ccccc21,.,7.9µM*,4.5µM*,.,.,-1%
OC(COCc1ccc(Cl)cc1)CN1CC=C(c2ccccc2)CC1 (stereo unspecified),-70*!,10µM*,16µM*,34*,?,-11%
COC1=C(OC)[C@]23CCc4ccc(OC)c(OC)c4[C@]2(CCN3C)CC1=O,50,-3%,-22%,-20,-26,0%
CC(C)=CCCC1(C)C=Cc2c(O)c3c(c(CC=C(C)C)c2O1)OC12C(=CC4CC1C(C)(C)OC2(C/C=C(/C)C(=O)O)C4O)C3=O (stereo unspecified),.,3.7µM*,4.6µM*,.,.,.
COC(=O)C1=C(c2ccc(-c3ccccc3)c(F)c2)C[C@@H]2CC[C@H]1N2C(=O)NCc1cccc2ccccc12,11,23µM*,23µM*,-19,?,?
CCOC(=O)c1ccc(N2CCN(c3ccccc3F)CC2)c(NC(=O)Nc2ccc(Cl)c(Cl)c2)c1,.,1.3µM*,1.3µM*,8,.,?
O=C(O)C1CC2(Cl)C(Cl)=C(Cl)C1(Cl)C2(Cl)Cl (stereo unspecified),7,-26%,-10%,-7,?,.

# Source: PubChem BioAssay (National Center for Advancing Translational Sciences (NCATS))
